# Several values for one entry are separate records, joined by “and”; a condition that tells them apart may be missing. Equal entries are not always repeated. Results filed as inconclusive are left out. Some structures have more than one record in an assay (separate samples or runs), and their calls can disagree. Activity calls are given as the source filed them. Rule for the calls, unless noted: active = hit-call score of the fitted dose curve at least 0.9, where 1 is the maximum; inactive = score below 0.9.
# Legend:
# [1] = read-out: Monocyte Chemoattractant Protein-1 (MCP1), CCL2 (gene 6347); assay: BSK_SAg_MCP1: BioMAP Diversity Plus: SAg Assay for Monocyte Chemoattractant Protein-1 (MCP1) Biomarker Activity (AID 2283090); conditions: primary human HUVEC with PBMC; actives raise or lower the signal
# Procedure, shortened: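 MCP-1 levels in the endothelial–PBMC SAg co-culture were quantified by ELISA at 24 h post-dosing; both increases and decreases versus DMSO scored. Cytotoxicity monitored by SRB total protein in parallel cultures.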
# [2] = read-out: E-selectin (Homo sapiens) (UniProt P16581); assay: BSK_SAg_Eselectin: BioMAP Diversity Plus: SAg Assay for Eselectin Biomarker Activity (AID 2283091); conditions: primary human HUVEC with PBMC; actives raise or lower the signal
# Procedure, shortened: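 Cell-surface E-selectin is read by ELISA at 24 h in the SAg co-culture of HUVEC and PBMC. Curves are fitted in both directions relative to DMSO. Parallel SRB total-protein staining tracks overt toxicity.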
# [3] = BSK_SAg_PBMCCytotoxicity: PBMC Cytotoxicity Assessment in the BioMAP Diversity Plus: SAg Assay (AID 2283093); conditions: primary human HUVEC with PBMC;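 note: PBMC viability measured as Alamar Blue reduction fluorescence at 546/580 nm; fitted both ways against DMSO so a hit may be loss or gain of signal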;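 for AC50: PBMC superantigen activated with SEB plus TSST-1 one hour after compound addition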
# Procedure, shortened: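 HUVEC/PBMC co-culture; PBMC exposed to chemical 1 h before SEB and TSST-1 activation (20 ng/mL each), incubated 90 h, then Alamar Blue 6 h, fluorescence 546/580 nm. Bidirectional fit versus DMSO baseline.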
# [4] = read-out: Interleukin-8 (IL8), CXCL8 (gene 3576); assay: BSK_SAg_IL8: BioMAP Diversity Plus: SAg Assay for Interleukin-8 (IL8) Biomarker Activity (AID 2283094); conditions: primary human HUVEC with PBMC; actives raise or lower the signal
# Procedure, shortened: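 In this co-culture of human umbilical vein endothelium with peripheral blood mononuclear cells, IL-8 is assayed by ELISA at 24 h. DMSO serves as baseline for bidirectional curve fitting.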
# [5] = BSK_SAg_Proliferation: Cell Proliferation Assessment in the BioMAP Diversity Plus: SAg Assay (AID 2283095); conditions: primary human HUVEC with PBMC;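 note: relative cell number as total protein by SRB absorbance in sub-confluent culture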
# Procedure, shortened: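 Readout is SRB-stained protein (560 nm) in a primary human HUVEC and PBMC co-culture; sub-confluent cultures are read at 96 h. Activity is fitted bidirectionally using DMSO as baseline.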
# [6] = BSK_SAg_SRB: Viability Assessment in the BioMAP Diversity Plus: SAg Assay (AID 2283096); conditions: primary human HUVEC with PBMC;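 note: cells read one day after compound addition; hits may be either gain or loss of signal compared with DMSO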
# Procedure, shortened: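 Human umbilical vein endothelial cells co-cultured with PBMC, read 24 h after compound dosing. Total protein measured by sulforhodamine B staining (0.1% SRB after 10% TCA fixation, absorbance 560 nm); bidirectional fit versus DMSO baseline.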
# [7] = target: human CYP1A1, CYP1A1 (gene 1543) (UniProt P04798); assay: NVS_ADME_hCYP1A1: NovaScreen (NVS) CYP450-related Enzyme Activity (ADME) Assay for human CYP1A1 (AID 2283100; active = hit-call score of the fitted dose curve at least 0.9, where 1 is the maximum)
# Procedure, shortened: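 Chemicals were first tested in duplicate at 10 uM, and those passing a 30% inhibition threshold were rerun as concentration series topping at 20 uM. Fluorescence read-out of recombinant enzyme turnover after 1 h, relative to acetonitrile.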
# [8] = target: human CYP2B6, CYP2B6 (gene 1555) (UniProt P20813); assay: NVS_ADME_hCYP2B6: NovaScreen (NVS) CYP450-related Enzyme Activity (ADME) Assay for human CYP2B6 (AID 2283101; active = hit-call score of the fitted dose curve at least 0.9, where 1 is the maximum)
# Procedure, shortened: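 Cell-free recombinant enzyme assay with a fluorogenic substrate; fluorescence intensity read 1 hour after dosing. Loss of signal relative to acetonitrile negative control indicates inhibition. Primary screen run in duplicate at 10 uM, actives then tested in concentration series.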
# [9] = target: human CYP19A1, CYP19A1 (gene 1588) (UniProt P11511); assay: NVS_ADME_hCYP19A1: NovaScreen (NVS) CYP450-related Enzyme Activity (ADME) Assay for human CYP19A1 (AID 2283098; active = hit-call score of the fitted dose curve at least 0.9, where 1 is the maximum;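 for AC50: potency for inhibitors seen as loss of fluorescent enzyme signal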)
# Procedure, shortened: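 Recombinant enzyme in a cell-free format, read 0.5 h after dosing by fluorescence from a fluorogenic substrate. Loss of signal was fitted against acetonitrile as baseline. Primary screen in duplicate at 10 uM, actives then tested in concentration series.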
# human CYP1A1, CYP1A1 (gene 1543), sequence (P04798 whole entry, looked up): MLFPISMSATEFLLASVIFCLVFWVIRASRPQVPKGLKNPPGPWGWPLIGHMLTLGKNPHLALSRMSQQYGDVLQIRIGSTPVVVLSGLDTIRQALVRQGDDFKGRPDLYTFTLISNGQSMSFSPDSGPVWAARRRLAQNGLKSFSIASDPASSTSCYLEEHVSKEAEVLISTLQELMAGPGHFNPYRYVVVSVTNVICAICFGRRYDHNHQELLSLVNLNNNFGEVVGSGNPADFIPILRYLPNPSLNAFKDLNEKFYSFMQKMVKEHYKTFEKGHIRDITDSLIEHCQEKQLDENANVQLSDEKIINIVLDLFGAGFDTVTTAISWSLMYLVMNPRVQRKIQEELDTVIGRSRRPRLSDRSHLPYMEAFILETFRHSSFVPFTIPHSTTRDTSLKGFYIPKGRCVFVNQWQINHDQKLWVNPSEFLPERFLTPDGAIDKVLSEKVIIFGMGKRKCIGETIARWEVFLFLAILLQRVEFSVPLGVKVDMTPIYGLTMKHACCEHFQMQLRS
# human CYP19A1, CYP19A1 (gene 1588), sequence (P11511 whole entry, looked up): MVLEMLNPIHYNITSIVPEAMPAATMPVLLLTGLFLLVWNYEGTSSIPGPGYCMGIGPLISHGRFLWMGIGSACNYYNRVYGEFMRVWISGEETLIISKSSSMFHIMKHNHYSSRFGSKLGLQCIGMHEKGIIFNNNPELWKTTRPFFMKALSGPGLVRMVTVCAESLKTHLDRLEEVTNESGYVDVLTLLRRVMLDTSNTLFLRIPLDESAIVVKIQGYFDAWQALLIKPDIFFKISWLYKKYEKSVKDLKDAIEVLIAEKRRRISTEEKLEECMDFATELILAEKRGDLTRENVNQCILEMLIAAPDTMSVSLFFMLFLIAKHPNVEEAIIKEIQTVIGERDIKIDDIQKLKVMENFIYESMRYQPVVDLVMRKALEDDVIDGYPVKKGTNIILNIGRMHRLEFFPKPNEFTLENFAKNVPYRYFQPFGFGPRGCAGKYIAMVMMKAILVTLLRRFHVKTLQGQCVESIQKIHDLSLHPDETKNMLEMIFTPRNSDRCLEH
# E-selectin (Homo sapiens), sequence (P16581 whole entry, looked up): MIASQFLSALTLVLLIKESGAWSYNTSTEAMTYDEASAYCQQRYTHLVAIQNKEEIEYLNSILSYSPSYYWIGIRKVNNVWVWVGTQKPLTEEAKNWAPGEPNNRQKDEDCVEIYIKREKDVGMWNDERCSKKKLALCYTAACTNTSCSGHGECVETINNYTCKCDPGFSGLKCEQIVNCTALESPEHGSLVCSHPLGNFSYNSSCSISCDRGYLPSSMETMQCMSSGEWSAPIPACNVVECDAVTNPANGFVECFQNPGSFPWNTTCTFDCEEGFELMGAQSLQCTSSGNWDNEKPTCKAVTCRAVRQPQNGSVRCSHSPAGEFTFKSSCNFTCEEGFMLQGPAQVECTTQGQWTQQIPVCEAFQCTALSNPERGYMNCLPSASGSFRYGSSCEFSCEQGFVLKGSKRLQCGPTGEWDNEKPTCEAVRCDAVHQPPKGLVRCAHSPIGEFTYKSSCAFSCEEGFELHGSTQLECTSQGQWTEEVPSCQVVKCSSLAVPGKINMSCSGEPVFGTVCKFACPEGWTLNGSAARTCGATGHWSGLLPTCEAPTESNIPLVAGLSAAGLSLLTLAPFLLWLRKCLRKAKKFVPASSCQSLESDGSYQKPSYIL
# human CYP2B6, CYP2B6 (gene 1555), sequence (P20813 whole entry, looked up): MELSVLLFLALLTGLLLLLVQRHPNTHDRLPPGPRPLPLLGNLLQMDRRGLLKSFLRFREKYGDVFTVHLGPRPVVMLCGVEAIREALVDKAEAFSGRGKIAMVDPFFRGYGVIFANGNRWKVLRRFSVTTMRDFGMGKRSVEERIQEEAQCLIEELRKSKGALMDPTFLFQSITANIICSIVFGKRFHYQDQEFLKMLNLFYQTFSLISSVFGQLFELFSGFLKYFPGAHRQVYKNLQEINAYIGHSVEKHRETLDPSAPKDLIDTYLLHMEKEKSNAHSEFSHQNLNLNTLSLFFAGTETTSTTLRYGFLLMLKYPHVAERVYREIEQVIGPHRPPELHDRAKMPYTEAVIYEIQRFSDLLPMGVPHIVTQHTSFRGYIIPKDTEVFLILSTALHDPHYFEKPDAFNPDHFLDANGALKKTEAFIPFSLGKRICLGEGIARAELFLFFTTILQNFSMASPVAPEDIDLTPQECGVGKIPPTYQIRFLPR
smiles,measurement,setting,value
CC(=O)OC(C)(C)C1CC=C(C)CC1 (configuration not stated),outcome,[1],inactive
same,outcome,[2],inactive
same,outcome,[3],inactive
same,outcome,[4],inactive
same,outcome,[5],inactive
same,outcome,[6],inactive
CCCCCCCCCCCCS,outcome,[1],inactive
same,outcome,[2],inactive
same,outcome,[3],inactive
same,outcome,[4],inactive
same,AC50,[5],20 µM (active)
same,AC50,[6],36.1 µM (active)
C#C[C@]1(O)CC[C@H]2[C@@H]3CCc4cc(O)ccc4[C@H]3CC[C@@]21C,AC50,[1],5.56 µM (active)
same,outcome,[2],inactive
same,outcome,[3],inactive
same,outcome,[4],inactive
same,AC50,[5],5.51 µM (active)
same,AC50,[6],5.5 µM (active)
same,outcome,[7],inactive
same,outcome,[8],inactive
CC(C)Cc1ccc(C(C)C(=O)O)cc1 (configuration not stated),outcome,[1],inactive
same,outcome,[2],inactive
same,outcome,[3],inactive
same,outcome,[4],inactive
same,outcome,[5],inactive
same,outcome,[6],inactive
CCCCCCCC1CCCC1=O (configuration not stated),outcome,[1],inactive
same,outcome,[2],inactive
same,outcome,[3],inactive
same,outcome,[4],inactive
same,outcome,[5],inactive
same,outcome,[6],inactive
CC(=O)C1=C(C)[C@@H]2C[C@@]3(C1)[C@H](C)CC[C@H]3C2(C)C,outcome,[9],inactive
CC1(C)[C@H](C=C(Cl)Cl)[C@H]1C(=O)OCc1cccc(Oc2ccccc2)c1,outcome,[1],inactive
same,outcome,[2],inactive
same,outcome,[3],inactive
same,outcome,[4],inactive
same,outcome,[5],inactive
same,outcome,[6],inactive
CCCCCCCCOC(=O)c1ccc(O)cc1,AC50,[9],7.86 µM (active)
CC(=O)OC(C)(C)C,outcome,[9],inactive
C[C@]12CC[C@@H]3c4ccc(O)cc4CC[C@H]3[C@@H]1CC[C@@H]2O,outcome,[2],inactive
same,outcome,[3],inactive
same,outcome,[4],inactive
same,AC50,[5],13.5 µM (active)
same,AC50,[6],10.3 µM (active)
same,outcome,[9],inactive
CCCCN(CCO)CCO,outcome,[1],inactive
same,outcome,[2],inactive
same,outcome,[3],inactive
same,outcome,[4],inactive
same,outcome,[5],inactive
same,outcome,[6],inactive
CC=CC(=O)C1=C(C)C=CCC1(C)C,outcome,[1],inactive
same,outcome,[2],inactive
same,outcome,[3],inactive
same,AC50,[4],16 nM (active)
same,outcome,[5],inactive
same,outcome,[6],inactive
CC/C(=C(\c1ccccc1)c1ccc(OCCN(C)C)cc1)c1ccccc1,AC50,[1],10.4 µM (active) and 10.1 µM (active)
same,AC50,[2],11.6 µM (active) and 12.5 µM (active)
same,AC50,[3],6.22 µM (active) and 6.86 µM (active)
same,AC50,[4],18.3 µM (active) and 7.16 µM (active)
same,AC50,[5],4.55 µM (active) and 5.13 µM (active)
same,AC50,[6],10.3 µM (active) and 9.96 µM (active)
same,outcome,[9],inactive
same,outcome,[8],inactive
O=C(c1ccc(OCCN2CCCCC2)cc1)c1c(-c2ccc(O)cc2)sc2cc(O)ccc12,AC50,[1],30.7 µM (active)
same,AC50,[2],37.4 µM (active)
same,AC50,[3],26.2 µM (active)
same,AC50,[4],28900 nM (active)
same,AC50,[5],14.6 µM (active)
same,AC50,[6],24.1 µM (active)
same,AC50,[9],4.25 µM (active) [middle of 4 runs]
same,AC50,[7],6.33 µM (active)
C=C(C)C(N)=O,outcome,[1],inactive
same,outcome,[2],inactive
same,outcome,[3],inactive
same,outcome,[4],inactive
same,outcome,[5],inactive
same,outcome,[6],inactive
CCC(=O)OCC=Cc1ccccc1,outcome,[1],inactive
same,outcome,[2],inactive
same,outcome,[3],inactive
same,outcome,[4],inactive
same,outcome,[5],inactive
same,outcome,[6],inactive
COc1ccccc1NC(=O)CC(C)=O,outcome,[1],inactive
same,outcome,[2],inactive
same,outcome,[3],inactive
same,outcome,[4],inactive
same,outcome,[5],inactive
same,outcome,[6],inactive
CC(C)(CO)CO,outcome,[1],inactive
same,outcome,[2],inactive
same,outcome,[3],inactive
same,outcome,[4],inactive
same,outcome,[5],inactive
same,outcome,[6],inactive
CCOC(=O)CCCCCCCCC(=O)OCC,outcome,[1],inactive
same,outcome,[2],inactive
same,outcome,[3],inactive
same,outcome,[4],inactive
same,outcome,[5],inactive
same,outcome,[6],inactive
O=C(O)C(F)(F)OC(F)(F)C(F)(F)OC(F)(F)C(F)(F)C(F)(F)C(F)(F)F,outcome,[1],inactive
same,outcome,[2],inactive
same,outcome,[3],inactive
same,outcome,[4],inactive
same,outcome,[5],inactive
same,AC50,[6],30 µM (active)
same,outcome,[6],inactive
O=S1(=O)CC(Cl)(Cl)C(Cl)(Cl)C1,AC50,[1],0.807 µM (active)
same,AC50,[2],0.224 µM (active)
same,AC50,[3],0.515 µM (active)
same,AC50,[4],337 nM (active)
same,AC50,[5],0.0797 µM (active)
same,AC50,[6],0.655 µM (active)
CCCCC/C=C\C=C\C(=O)OCC,AC50,[9],15.6 µM (active)
CCOC(=O)C=Cc1ccccc1,outcome,[1],inactive
same,outcome,[2],inactive
same,outcome,[3],inactive
same,outcome,[4],inactive
same,outcome,[5],inactive
same,outcome,[6],inactive
Nc1ccc(N)c([N+](=O)[O-])c1,outcome,[1],inactive
same,outcome,[2],inactive
same,outcome,[4],inactive
same,outcome,[5],inactive
same,outcome,[6],inactive
CC(C)(C)c1cccc(O)c1,outcome,[1],inactive
same,outcome,[2],inactive
same,outcome,[3],inactive
same,outcome,[4],inactive
same,outcome,[5],inactive
same,outcome,[6],inactive
c1ccc(Sc2ccccc2)cc1,AC50,[1],8 µM (active)
same,AC50,[2],30.2 µM (active)
same,AC50,[3],33.9 µM (active)
same,AC50,[4],20000 nM (active)
same,AC50,[5],34 µM (active)
same,AC50,[6],31.7 µM (active)

# From PubChem BioAssay (EPA / NIEHS)
